Assay results from ChEMBL document CHEMBL3988442, “University of Dundee, Small-Polar-MMV Screening Library” (2021).

target: T1, Aspartate--tRNA(Asp/Asn) ligase (Mycobacterium tuberculosis (strain ATCC 25618 / H37Rv)) (UniProt P9WFW3); assay: Assay for Asp RNA synthetase-1 from Mycobacterium tuberculosis; assay type: functional; parameters: scale not given: in the data most compounds retested in dose-response had high values; settings: 30 µM
T1 sequence (whole entry): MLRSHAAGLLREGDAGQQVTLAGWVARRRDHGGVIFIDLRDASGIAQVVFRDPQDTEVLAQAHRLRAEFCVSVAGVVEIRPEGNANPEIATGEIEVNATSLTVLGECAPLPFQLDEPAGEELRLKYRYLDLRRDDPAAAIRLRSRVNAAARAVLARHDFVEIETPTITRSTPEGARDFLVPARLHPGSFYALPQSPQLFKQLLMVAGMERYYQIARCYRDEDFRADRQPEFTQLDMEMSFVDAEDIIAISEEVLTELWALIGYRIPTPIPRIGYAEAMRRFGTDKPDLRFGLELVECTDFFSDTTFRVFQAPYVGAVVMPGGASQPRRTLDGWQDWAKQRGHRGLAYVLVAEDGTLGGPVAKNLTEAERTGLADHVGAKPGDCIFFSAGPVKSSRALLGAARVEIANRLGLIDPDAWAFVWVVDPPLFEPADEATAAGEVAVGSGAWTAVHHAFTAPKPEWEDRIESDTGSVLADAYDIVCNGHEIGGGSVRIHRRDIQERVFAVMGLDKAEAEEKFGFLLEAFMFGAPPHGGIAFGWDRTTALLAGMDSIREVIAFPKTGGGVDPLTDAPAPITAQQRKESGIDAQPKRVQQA

Q: COc1cc(CC(O)CO)c(OC)c2c1OCO2 (stereo not given) was tested. Which Percent Effect did it give?
A: Its Percent Effect is -3.19%.

Q: CCS(=O)(=O)N1C[C@H]2CCC[C@@]2(COc2ccccn2)C1 was tested. Which Percent Effect did it give?
A: Its Percent Effect is 3.6%.

Q: For CC(C)N1CC(C(=O)NCc2ccnc(-n3cccn3)c2)CC1=O (stereo not given), which Percent Effect is on record?
A: The Percent Effect was -0.3%.

Q: With Clc1snnc1CN1CCCCC1Cn1cncn1 (stereo not given) as the molecule, how does the Percent Effect read?
A: The Percent Effect was -1.89%.

Q: Which Percent Effect does the source give for Cc1cc(CN2CCCC(C)(CO)C2)ccc1F (stereo not given) here?
A: The Percent Effect was -3.62%.

Q: CCc1nccn1C1CCCN(C(=O)c2cnn3ccc(C)nc23)C1 (stereo not given) was tested. Which Percent Effect did it give?
A: The Percent Effect was 0.632%.

Q: For CCc1nc(C2CCCN2CCCS(=O)(=O)c2ccccc2)no1 (stereo not given), which Percent Effect is on record?
A: Its Percent Effect is -4.39%.

Q: How did the Percent Effect turn out when Cn1ccnc1CN1CCCN(C(=O)c2ccc3c(c2)COC3)CC1 was run?
A: The Percent Effect was 0.393%.

Q: Which Percent Effect does the source give for Cc1noc(C)c1CN1C[C@@H]2COC[C@H](C(=O)N3CCCCO3)[C@@H]2C1 here?
A: The Percent Effect was 4.46%.

Q: CNS(=O)(=O)c1cccc(CNC(=O)c2c(C)nn(C)c2C)c1 was tested. Which Percent Effect did it give?
A: Its Percent Effect is -4.44%.

Q: For Cc1cc(CN2CCN(C(=O)NC(C)c3cccnc3)CC2)on1 (stereo not given), which Percent Effect is on record?
A: Its Percent Effect is -1.43%.

Q: How did the Percent Effect turn out when Cc1ccc(C2C3=C(COC3=O)Nc3[nH]nc(C)c32)cc1C (stereo not given) was run?
A: The Percent Effect was -4.73%.

Q: How did the Percent Effect turn out when Cc1nc(C2CCCN2CCCS(=O)(=O)N(C)C)no1 (stereo not given) was run?
A: The Percent Effect was -1.34%.

Q: How did the Percent Effect turn out when Cc1cc(NC(=O)NCCc2ccsc2)n(C)n1 was run?
A: Its Percent Effect is -9.16%.

Q: How did the Percent Effect turn out when CC(C)(CO)NC(=O)C1CCC(=O)N(Cc2ccc(Cl)cc2)C1 (stereo not given) was run?
A: Its Percent Effect is -3.12%.

Q: For Cc1nc(C)n(CC2CCCN(c3ncnc4[nH]ccc34)C2)n1 (stereo not given), which Percent Effect is on record?
A: Its Percent Effect is -1.82%.

Q: With CC(O)CNCc1ccc(OCc2ccc3c(c2)OCCO3)cc1 (stereo not given) as the molecule, how does the Percent Effect read?
A: Its Percent Effect is 1.08%.

Q: How did the Percent Effect turn out when COC(=O)c1cccc(NS(=O)(=O)c2cnc(NC(C)=O)s2)c1 was run?
A: The Percent Effect was -3.37%.

Q: How did the Percent Effect turn out when Cc1noc(CN(Cc2ccc3c(c2)OCO3)C2CCCC2)n1 was run?
A: The Percent Effect was 1.87%.

Q: With CN(C)CC1CN(c2ccc(C#N)cn2)CCO1 (stereo not given) as the molecule, how does the Percent Effect read?
A: The Percent Effect was 0.899%.

Q: With O=S(=O)(N1CCCC1)N1CCCCC1CCc1ccccc1 (stereo not given) as the molecule, how does the Percent Effect read?
A: Its Percent Effect is 1.42%.

Q: Which Percent Effect does the source give for Cc1cccc(OCCC(=O)N(C)CCNS(C)(=O)=O)c1C here?
A: The Percent Effect was 0.299%.

Q: Which Percent Effect does the source give for Cn1ncc2c1NC(=O)CC2c1ccccc1Cl (stereo not given) here?
A: The Percent Effect was 1.14%.

Q: With N#Cc1cccc(SCCS(N)(=O)=O)c1 as the molecule, how does the Percent Effect read?
A: The Percent Effect was 0.306%.

Q: How did the Percent Effect turn out when COc1cc(C(=O)NC(CC(=O)O)c2cccs2)cc(Cl)c1OC (stereo not given) was run?
A: Its Percent Effect is 3.71%.

Q: For COc1cc(C)sc1C(=O)N1CCC(Nc2cccnc2)CC1, which Percent Effect is on record?
A: Its Percent Effect is -3.37%.

Q: For Cc1nn(C)c(C)c1C1CCCN1Cc1noc(C2CC2)n1 (stereo not given), which Percent Effect is on record?
A: Its Percent Effect is 6.1%.

Q: Which Percent Effect does the source give for COc1cccc(OCC2CCCN(C(=O)c3cnc(C)nc3O)C2)c1 (stereo not given) here?
A: Its Percent Effect is -0.346%.

Q: How did the Percent Effect turn out when O=C(CCc1nccs1)N1CCCC(N2CCNC2=O)C1 (stereo not given) was run?
A: Its Percent Effect is 6.01%.

Q: For Nc1ncc2c(n1)CN(C1CCCC1)C2=O, which Percent Effect is on record?
A: The Percent Effect was 6.87%.

Q: For O=C(NCCNc1ncccn1)N1CCCC(C(F)(F)F)C1 (stereo not given), which Percent Effect is on record?
A: The Percent Effect was 4.41%.

Q: For COCc1ccccc1C(=O)NCCCN1CCCC1C(=O)N(C)C (stereo not given), which Percent Effect is on record?
A: The Percent Effect was 5.84%.

Q: Which Percent Effect does the source give for CC(C)OCCN(C)C(C)c1cccc(S(N)(=O)=O)c1 (stereo not given) here?
A: Its Percent Effect is -3.29%.

Q: How did the Percent Effect turn out when CC(C)c1nccn1C1CCCN(C(=O)c2cnn(C)c2C2CC2)C1 (stereo not given) was run?
A: Its Percent Effect is -1.74%.

Q: With CC(C)(C)c1n[nH]c(C2CN(C(=O)c3cc(Cl)c[nH]3)CCO2)n1 (stereo not given) as the molecule, how does the Percent Effect read?
A: Its Percent Effect is -4.97%.

Q: For Cc1cccc(C(=O)N(C)Cc2cc(Br)cs2)n1, which Percent Effect is on record?
A: The Percent Effect was -0.0599%.

Q: With COc1ccc(CCC(=O)Nc2cccnc2N2CCCC2)cc1Br as the molecule, how does the Percent Effect read?
A: Its Percent Effect is -3.21%.

Q: Cn1cc(-c2nnn3c2COC(CNCc2nccs2)C3)cn1 (stereo not given) was tested. Which Percent Effect did it give?
A: The Percent Effect was -4.41%.

Q: Which Percent Effect does the source give for CC1c2ncc(Cn3cncn3)n2CCN1C(=O)C1CCOCC1 (stereo not given) here?
A: Its Percent Effect is 3.23%.

Q: With CCOCC1CN(Cc2ccoc2)Cc2nn(CC3CC3)cc21 (stereo not given) as the molecule, how does the Percent Effect read?
A: Its Percent Effect is 6.32%.
